Source: PubChem BioAssay AID1346428 (National Center for Advancing Translational Sciences (NCATS), 2018)
Among all 48,000 compounds or so, about 1,200 (2.5%) were called active. Not shown: some 2% with an inconclusive outcome.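 How the source made its calls: active means activation of at least 60% and not above a set upper limit (about 1 call in 100 departs from these limits); inconclusive means activation of 40% to 60%, or above that upper limit; inactive means activation under 40%.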 Many of the other results were omitted from the sample, so actives are more common in it than they were.

molecular target: Probable G-protein coupled receptor 32 (Homo sapiens) (UniProt O75388); experiment: qHTS for Agonists of Human Resolvin D1 Receptor DRV1; conditions: CHO-K1 GPR32 beta-arrestin PathHunter luminescence, 90 min; at 76.9 µM; stronger effect = higher value; zero percent set by DMSO-only wells
Sequence (O75388 whole entry, looked up): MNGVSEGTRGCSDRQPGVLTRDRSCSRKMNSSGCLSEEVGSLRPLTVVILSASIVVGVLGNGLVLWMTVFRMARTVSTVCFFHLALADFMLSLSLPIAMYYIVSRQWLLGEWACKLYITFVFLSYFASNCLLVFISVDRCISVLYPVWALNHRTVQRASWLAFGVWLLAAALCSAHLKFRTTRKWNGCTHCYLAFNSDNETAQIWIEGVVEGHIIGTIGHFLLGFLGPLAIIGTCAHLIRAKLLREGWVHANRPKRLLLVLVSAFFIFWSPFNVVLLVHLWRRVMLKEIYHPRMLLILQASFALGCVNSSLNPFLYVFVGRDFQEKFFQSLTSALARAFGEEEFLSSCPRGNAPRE
Description: Endogenous resolution of inflammation is known to be transduced through various GPCRs and their natural mediators of lipid nature. Resolvin D1 (RvD1) is one of the active players in resolution of acute inflammation through regulation of anti-inflammatory pathways; it is known to enhance phagocytosis of human macrophages, limits neutrophils infiltration, etc. […] The search for GPR32-activating small molecules with anti-inflammatory effects similar to its natural omega-3 derivative ligand in order to use them as research tools for further studies of inflammation and its resolution was the goal of this screening project. For primary screening assay, we used CHO-K1 GPR32 beta-arrestin cell line (DiscoveRx, #93-0321C2A) and the PathHunter(R) beta-Arrestin Assay (DiscoveRx) which measures recruitment of beta-arrestin to the GPR32 and generates chemiluminescent signal. These engineered cells stably transfected with GPR32 co-express GPR32-fused small 42-amino acid fragment of beta-Gal called ProLinktrade mark, and […] -tagged beta-Arrestin fusion protein. When GPR32 is activated by a ligand, it stimulates binding of beta -Arrestin to ProLink-tagged GPR32, and two parts of beta-Gal complement forming a functional enzyme. Upon substrate (PathHunter(R) Detection reagent) addition, beta-Gal hydrolyzes it and generates a chemiluminescent signal.
The cells were thawed and plated in thawing media containing F-12 HAM (Invitrogen, #11765-054), 10% FBS (Invitrogen, #10082), 1x Glutamine, and 1x Pen/Strep onto the 175-mm flask for 24 hours. Then, thawing media was replaced with Growth media which contains 800microg/mL Geneticin (Invitrogen, #10131) and 300microg/mL Hygromycin B (Invitrogen, #10687) in addition to described above. For the assay, the cells were harvested at ~80% confluent stage with Cell Dissociation buffer (Gibco, #13151), and seeded at 2,500 cells/ 3microL/well in assay media (PathHunter(R) Cell Plating Reagent, DiscoverX, #93-0563R1B) using MultiDrop Combi dispenser (Thermo Scientific, Logan, UT) onto white solid bottom tissue culture-treated 1536-well plates (Greiner # 789173-F) and allowed to attach overnight at 37 degrees C, 95% humidity, 5% CO2, . Next, 23nL/well of compound solutions in DMSO were added with a Pin Tool (Kalypsis, San Diego, CA) to the assay plates. As the basal control (EC0), 23 nL/well of DMSO was used on each plate. The cells were incubated in the presence of compounds or DMSO for 90 minutes at 37 degrees C, 5% CO2. Subsequently, 1.5microL/well of PathHunter(R) Detection Reagent prepared per the manufacturer's instructions was added to the assay plates with BioRAPTR FRDtrade mark dispenser (Beckman Coulter, San Francisco, CA) and incubated for 1 hour at ambient temperature prior to the measurement of the luminescent signal on ViewLux(R) uHTS Microplate Imager (Perkin Elmer, Waltham, MA).

Row | Structure (SMILES) | activation
1 | COc1ccc(OC)c(NC(=O)C2CCCN(S(=O)(=O)c3ccc4c(c3)CCCC(=O)N4)C2)c1 (stereo unspecified) | -4.17% (inactive)
2 | COc1cccc(CNC(=O)CN2C(=O)CCc3cc(S(=O)(=O)N4CCOCC4)ccc32)c1 | 0% (inactive)
3 | CC(C)NC(=O)c1nn(-c2ccccc2F)nc1CO | -8.71% (inactive)
4 | Cc1cccc(NC(=O)C2CCCN2S(=O)(=O)c2cccc3nsnc23)c1C (stereo unspecified) | 8.79% (inactive)
5 | O=C(CSc1ncc(CO)n1Cc1ccc(Cl)cc1)NCc1ccc(F)cc1 | 39.5% (inactive)
6 | CCC(C)c1ccc2oc(-c3ccc(NC(=O)c4cc5ccccc5o4)cc3)nc2c1 (stereo unspecified) | -0.177% (inactive)
7 | CCCS(=O)(=O)N1CCC(n2c(C(F)(F)F)nc3cccnc32)CC1 | -3.95% (inactive)
8 | Cc1cc2nc(NC(=O)c3ccc(S(=O)(=O)N4CCOCC4)cc3)sc2cc1C | -4.68% (inactive)
9 | O=C(NCCc1ccccc1)c1ccc2c(c1)N(Cc1ccccc1)C(=O)c1ccccc1S2(=O)=O | 92.4% (active)
10 | COc1ccc2c(c1)c(N1CCCC1=O)c(C(=O)Nc1ccc(OC)c(Cl)c1)n2C | 3.27% (inactive)
11 | CCOC(=O)c1ccc(N2C(=O)c3n[nH]c(C)c3C2c2ccc(O)c(OC)c2)cc1 (stereo unspecified) | 21.2% (inactive)
12 | Cc1ccc(NC(=O)C(Cc2ccccc2)NS(=O)(=O)c2ccc3c(c2)oc(=O)n3C)cc1C (stereo unspecified) | 4.78% (inactive)
13 | CCn1cc(CCC(=O)NCc2ccc(F)cc2)c2ccccc21 | -18.2% (inactive)
14 | COc1ccc(-n2ccnc(NCCc3ccc(Cl)cc3)c2=O)cc1OC | 105% (active)
15 | CCN(CCCNC(=O)Cn1ncc2c3ccccc3n(C)c2c1=O)Cc1ccccc1 | -3.31% (inactive)
16 | Cc1nc2ccc(S(=O)(=O)NC(C(=O)NCc3ccccc3Cl)C(C)C)cc2s1 (stereo unspecified) | 7.27% (inactive)
17 | CCC(=O)N1CCc2cc(S(=O)(=O)NC(C(=O)NCCc3ccc(C)cc3)C(C)C)ccc21 (stereo unspecified) | -8.05% (inactive)
18 | CCCOC(=O)c1c(NC(=O)c2cc3nc(-c4ccc(OC)cc4)cc(C(F)(F)F)n3n2)sc2c1CCCC2 | 16% (inactive)
19 | O=C(CSc1n[nH]c(-c2ccccc2)n1)N1CCCCC1 | 7.63% (inactive)
20 | COc1cccc(NC(=O)CSc2cc(=O)n(C)c3ccc(Cl)cc23)c1 | 66.2% (active)
21 | Cc1cc(N2CCN(c3cccc(C(F)(F)F)c3)CC2)n2nc(-c3ccccc3)nc2n1 | -14.2% (inactive)
22 | CCCCN(C)CCCNC(=O)CN1N=C(c2ccc(OC)cc2)CCC1=O | 11.3% (inactive)

Row | Structure (SMILES) | activation
23 | Cc1cc(C)cc(OCC(=O)Nc2nc(-c3ccc(F)cc3)ns2)c1 | 4.54% (inactive)
24 | O=C(Nc1cc(C(F)(F)F)ccc1Cl)c1cc2nc(-c3ccc4c(c3)OCO4)cc(C(F)(F)F)n2n1 | -10.2% (inactive)
25 | CCC(=O)N1CCc2cc(S(=O)(=O)NC(Cc3ccccc3)C(=O)NCc3ccc(C)cc3)ccc21 (stereo unspecified) | -14.4% (inactive)
26 | Cn1c(=O)c2c(SCC(=O)NCC3CCCO3)nc(-c3ccccc3F)nc2n(C)c1=O (stereo unspecified) | -4.7% (inactive)
27 | CC(C)Oc1ccc(NC(=O)c2cc3ccccc3o2)cc1 | 63.5% (active)
28 | O=C(OCc1ccccc1)c1ccc(O)cc1 | 68.1% (active)
29 | CC(C)C(=O)Nc1nc2c(s1)CC(C(C)(C)C)CC2 (stereo unspecified) | 63.2% (active)
30 | Cc1ccc(S(=O)(=O)N2CCCc3cc(NS(=O)(=O)c4cc(C)ccc4C)ccc32)cc1 | -16.6% (inactive)
31 | Cc1ccc(C)c(N2CCN(C(=O)Cc3c(C(=O)O)c(C)cn3C)CC2)c1 | -4.29% (inactive)
32 | CC(C)CC(=O)Nc1nnc(S(=O)(=O)N(C)c2ccc(Cl)cc2)s1 | -5.88% (inactive)
33 | COC(=O)c1ccc(Cn2c(SCC(=O)N(C)c3ccccc3)nc3ccccc32)cc1 | -14.8% (inactive)
34 | CN1CCC[C@@H]1CCO[C@](C)(c1ccccc1)c1ccc(Cl)cc1 | 68.2% (active)
35 | COc1ccc(-c2noc(CCC(=O)N(C)c3ccccc3C)n2)cc1 | 107% (active)
36 | COc1cc(OC)cc(C(=O)Nc2ccc3nc(Nc4cccc(C(F)(F)F)c4)cc(C)c3c2)c1 | -9.34% (inactive)
37 | CCOc1ccc(N(CC)C(=O)c2cc3c(=O)oc4ccccc4c3s2)cc1 | 21.3% (inactive)
38 | COc1cccc(-c2nnc3n(CCc4ccccc4)c(=O)c4ccccc4n23)c1O | 77.1% (active)
39 | Cc1ccc(-n2c(=O)c3cccnc3n2CC(=O)Nc2ccccc2C(F)(F)F)cc1C | -16.8% (inactive)
40 | CCOC(=O)N1CCc2c(sc3c2c(=O)n(-c2ccc(CC)cc2)c(=O)n3C)C1 | -6.72% (inactive)
41 | Cc1oc2ccc(O)c(CN3CCCCC3)c2c1C(=O)Nc1cccc(C(F)(F)F)c1 | 106% (active)
42 | CN(Cc1ccccc1)C(=O)c1cn(C)c2ccc(S(=O)(=O)N3CCCCC3)cc2c1=O | 13.1% (inactive)
43 | CCOC(=O)c1ccc(NC(=O)c2nc(SCc3ccc(F)cc3)ncc2Cl)cc1 | -27.7% (inactive)
44 | COc1ccc(-c2onc(C)c2C)cc1S(=O)(=O)NCCc1ccccc1 | 3.28% (inactive)

Row | Structure (SMILES) | activation
45 | O=C(Nc1nnc(S(=O)(=O)N2CCOCC2)s1)c1cccc(Br)c1 | 93.4% (active)
46 | CCCCn1cc(S(=O)(=O)c2ccc(OCC)cc2)c(=O)c2cc(OC)c(OC)cc21 | -26% (inactive)
47 | Cc1ccc(-c2cnc(NCc3ccc(C(C)C)cc3)n2C)cc1 | -44.5% (inactive)
48 | COc1ccccc1CNc1nccn(-c2ccc(F)cc2)c1=O | 30.2% (inactive)
49 | CCc1ccccc1NC(=O)N1CCN(C(=O)c2nsc3ccccc23)CC1 | -15.9% (inactive)
50 | COc1ccccc1-c1cc2nc(C)c(CCC(=O)O)c(C)n2n1 | -0.841% (inactive)
51 | CCOC(=O)c1c(NC(=O)COc2cc(C)ccc2C(C)C)sc(C)c1C | -11% (inactive)
52 | CCOC(=O)C1CCCN(CC(=O)Nc2cc(C)c3c(=O)oc4ccccc4c3n2)C1 (stereo unspecified) | -11.1% (inactive)
53 | CCOC(=O)c1c(C)[nH]c(CCC(=O)NCCCN2CCN(c3cccc(Cl)c3)CC2)c1C | 3.48% (inactive)
54 | CCOc1ccc(C2CC(=O)c3c([nH]c(C(=O)OCc4ccccc4)c3C)C2)cc1 (stereo unspecified) | 49.1% (inactive)
55 | Cc1ccc(Cl)cc1NC(=O)/C(C#N)=C\c1cn(Cc2ccc(F)cc2)c2ccccc12 | 7.85% (inactive)
56 | CCOc1ccc(NC(=O)c2c(NC(=O)Cc3ccccc3)sc3c2CCC(C)C3)cc1 (stereo unspecified) | -11.2% (inactive)
57 | CCN(C(=O)Cn1c(=O)nc(-c2ccccc2)c2cc(Cl)ccc21)c1cccc(C)c1 | -7.41% (inactive)
58 | Cc1cc(Nc2cccc(C(F)(F)F)c2)nc2ccc(NC(=O)c3ccc(=O)[nH]c3)cc12 | 112% (active)
59 | COc1ccc2cc(-c3nc(Cl)c4c5c(sc4n3)CC(C)CC5)c(=O)oc2c1 (stereo unspecified) | -14.3% (inactive)
60 | CC(=O)Nc1ccc(NC(=O)C2CCCN(S(=O)(=O)c3ccc4c(c3)CCCC(=O)N4)C2)cc1 (stereo unspecified) | 16.8% (inactive)
61 | O=C(CSc1ncc(-c2ccccc2)[nH]1)Nc1ccc(F)cc1F | -23.6% (inactive)
62 | OCc1cnc(SCc2ccc(F)cc2)n1Cc1ccc(F)cc1 | 109% (active)
63 | COc1ccccc1NC(=O)Cn1cnc2ccc(S(=O)(=O)N3CCC(C)CC3)cc2c1=O | 14.7% (inactive)
64 | COc1cc(CNCCSc2nnnn2C)ccc1OCc1c(F)cccc1Cl | 14.1% (inactive)
65 | O=C(Nc1nc2c(s1)CCCC2)c1ccccc1F | -7.97% (inactive)
66 | O=C1N(Cc2ccccc2)c2ccc(Cl)cc2C1(O)c1c[nH]c2ccccc12 (stereo unspecified) | 116% (active)

Row | Structure (SMILES) | activation
67 | O=C(COCc1cc(-c2ccc3c(c2)OCO3)on1)N1CCN(c2cccc(Cl)c2)CC1 | -10.3% (inactive)
68 | CCn1cc(C(=O)NCc2ccc(C)cc2)c(=O)c2cc(S(=O)(=O)N3CCc4ccccc4C3)ccc21 | 70.1% (active)
69 | O=C(CN1c2ccccc2S(=O)(=O)c2ccccc21)Nc1cccc(C(F)(F)F)c1 | 1.8% (inactive)
70 | Cc1ccccc1NC(=O)Cn1cc(C(=O)c2cccs2)c2ccccc21 | -6.21% (inactive)
71 | CCCC12CN3CC(C)(CN(C1)C3c1ccccc1Cl)C2=O (stereo unspecified) | -8.25% (inactive)
72 | Cc1cc2nc(-c3ccc(NC(=O)c4cc5ccccc5o4)cc3)oc2cc1C | -3.47% (inactive)
73 | Cc1ccccc1C(=O)N(Cc1ccc(N(C)C)cc1)CC1CCCO1 (stereo unspecified) | -21.9% (inactive)
74 | CN1CC[C@H](c2c(O)cc(O)c3c(=O)cc(-c4ccccc4Cl)oc23)[C@H](O)C1 | -16.5% (inactive)
75 | CCCCC12CN3CC(C)(CN(C1)C3c1ccc(O)c(OC)c1)C2=O (stereo unspecified) | -20.2% (inactive)
76 | Cc1ccc(C(=O)Nc2ccccc2F)cc1S(=O)(=O)N1CCOCC1 | 2.32% (inactive)
77 | O=C(NC1CC(=O)N(c2ccc(F)cc2)C1)C1CCCCC1 (stereo unspecified) | -2.56% (inactive)
78 | Cn1c(=O)n(C)c2cc(NS(=O)(=O)c3ccc(F)cc3)ccc21 | 7.69% (inactive)
79 | Cc1csc2nc(COc3ccc(NC(=O)COc4ccccc4)cc3)cc(=O)n12 | 63.9% (active)
80 | Cc1cccc(OCCCC(=O)Nc2sc3c(c2C(N)=O)CCC(C)C3)c1 (stereo unspecified) | 70.3% (active)
81 | COc1cccc(NC(=O)C2CCN(c3cc(C)nc4c(-c5ccc(Cl)cc5)c(C)nn34)CC2)c1 | -2.14% (inactive)
82 | CC(C)Cn1c(=O)c2ccccc2n2c(-c3cccc(Cl)c3)nnc12 | -0.202% (inactive)
83 | Cc1cc(F)ccc1NC1(c2ccccc2)C(=O)c2ccccc2C1=O | -74.1% (inactive)
84 | CCC(=O)N1CCc2cc(S(=O)(=O)NC(CC(C)C)C(=O)NCCc3cccc(C)c3)ccc21 (stereo unspecified) | 64.6% (active)
85 | CCn1cc(C(=O)OCC(=O)Nc2cc(C)cc(C)c2)c(=O)c2ccc(C)nc21 | 20.2% (inactive)
86 | CCc1ccccc1NC(=O)N1CCC2(CC1)Oc1ccccc1C(=O)N2Cc1ccccc1F | -16.7% (inactive)
